High-throughput results deposited in PubChem BioAssay by several laboratories.
HIF-2a inh: inhibitors of HIF-2a; 786-0 RCC cells HIF-2a reporter, luciferase luminescence, overnight; AID 624352; 0.72% of 360,000 active; inhibition, % at 18.8 µM;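 active = inhibition of the luminescence signal of 40% or more relative to plate controls, in a single-dose primary screen at 18.75 µM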
Peg3 promoter: inhibitors of Peg3 promoter; HeLa PEG-Prom luciferase reporter, luminescence, overnight; 1.7% of 360,000 active; inhibition, % at 20 µM; AID 588405;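 active = inhibition of at least 50% at 20 µM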
CF NFkB block: cystic fibrosis NF-kB activation inhibition; KKLEB NF-kB-GFP reporter, PAF-induced, GFP fluorescence overnight; inhibition, % at 5 µM; 0.86% of 360,000 active; AID 588850;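 active = at least 50% inhibition at 5 µM, scaled per plate between neutral and stimulator controls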;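 note: PAF is a Pseudomonas aeruginosa culture filtrate used as stimulus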
KKLEB tox: reduces viability of KKLEB cystic fibrosis airway cells; AID 602141; activity change (cytotoxicity), % at 5 µM; 0.36% of 360,000 active; KKLEB CF airway cells viability, ATPlite luminescence, overnight; stronger effect = lower value; cells stimulated with P. aeruginosa culture filtrate;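 active = corrected activity change at or below -50% at 5 µM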
Shn3 inh set2: inhibitors of Schnurri-3 3'UTR reporter in osteoblasts | 0.52% of 360,000 active | AID 588674 | Clone20 osteoblast Shn3 3'UTR firefly luciferase, 24 h | inhibition, % at 12.5 µM;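 active = mean inhibition of at least 75% with every replicate also reaching 75%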
TRPM1 prom inh: inhibitors of MITF-driven TRPM1 promoter in melanoma cells; SK-MEL-5 TRPM1 promoter luciferase, 24 h; inhibition, % at 12.5 µM; 0.83% of 330,000 active; AID 488899;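 active = mean inhibition across replicates of 60% or more, whatever share of single replicates reaches that level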
Each line names hits and unclear results; the compound was inactive in the other large screens. Hits are enriched below; roughly 2.8% of the tested compounds scored in any of these assays.

CN(C)CCN(C)Cc1ccccc1Sc1cccc2ccccc12	Peg3 promoter 102
CC(=O)O[C@H]1CC[C@@]2(C)C(=CC[C@H]3[C@@H]4CC[C@H](C(C)=O)[C@@]4(C)CC[C@@H]32)C1	Shn3 inh set2 87
CCOc1ccc(-c2nnc(SCC(=O)Nc3ccc4c(c3)c3ccccc3n4CC)n2N)cc1	TRPM1 prom inh 78
CN(C)CCNc1ccc(CO)c2sc3ccc(O)cc3c(=O)c12	HIF-2a inh 49.8, Peg3 promoter 100.0, TRPM1 prom inh 85.2
O=C(O)c1cccc(NC2=C(Cl)C(=O)c3ccccc3C2=O)c1	none
CC(=O)Nc1ccc(S(=O)(=O)N2CCC(C(=O)N[C@@H](C)C(=O)NC3CCCC3)CC2)cc1	none
O=C1NC(=S)N/C1=C/c1cc([N+](=O)[O-])ccc1O	none
COCc1cc(C)nc(N/N=C/c2ccc(Cl)c(Cl)c2)c1C#N	none
CS(=O)(=O)Cc1ccc(C(=O)N(CCc2ccccc2)Cc2ccccc2)cc1	none
CCC(C)NS(=O)(=O)c1ccc(NC(=O)C(Sc2ccccc2)c2ccccc2)cc1 (stereo not drawn)	none
O=S(=O)(Nc1cc2nc3ccccc3nc2n1Cc1ccccc1)c1ccc(Cl)cc1	CF NFkB block 52
CCCC(=O)N1CCC1(C)C(=O)Nc1ccc(OC)c(OC)c1 (stereo not drawn)	none (no result: TRPM1 prom inh)
COc1coc(C(O)C[N+](=O)[O-])cc1=O (stereo not drawn)	none
Cc1ccc(NC(=O)CSc2nc3ccccc3c(=O)n2Cc2cccs2)cc1	KKLEB tox -52
COc1ccc(-c2n[nH]c(C)c2-c2ccc(Cl)cc2)c(O)c1OC	Peg3 promoter 72
Cc1ccc2nc(-c3ccc(NC(=S)NC(=O)C(C)C)cc3)sc2c1	none
N#Cc1nc(-c2ccc(OCc3ccc(Cl)cc3)cc2)oc1N1CCOCC1	Peg3 promoter 56.0
CC(C)OCCCNC1=C(Cl)C(=O)c2ccccc2C1=O	HIF-2a inh 64 (no result: Shn3 inh set2, TRPM1 prom inh)
CCC(C)NC(=O)Nc1ccc(Br)cc1 (stereo not drawn)	none
O=C(COc1ccc2ccccc2c1)N1c2ccccc2Sc2ccccc21	none
COc1ccc(C(=O)c2sc(Nc3ccccc3)nc2N)cc1OC	Peg3 promoter 78.1
COc1cc(NC(=O)COc2ccccc2[N+](=O)[O-])ccc1NC(=O)c1cccs1	Peg3 promoter 57, TRPM1 prom inh 74
Cc1ccc(S(=O)(=O)N2[C@H](c3ccc(Cl)cc3)CC(=O)[C@@H]3CN(S(=O)(=O)c4ccccc4C)[C@H](c4ccc(Cl)cc4)C[C@@H]32)cc1	none (no result: TRPM1 prom inh)
O=C(N/N=C/c1ccc(F)cc1)c1c(O)c2ccccc2[nH]c1=O	TRPM1 prom inh 62.6
COc1cc(/C=C(/C#N)c2nc3ccccc3[nH]2)ccc1OCC(=O)Nc1ccccc1C	Peg3 promoter 104
CC(C)OC(=O)C1=C(N)N2C(=O)CSC2=C(C(=O)OC(C)C)C1	Peg3 promoter 52
Cn1c2ccccc2c(=O)c2ccc(C#CC3(O)CCCCC3)cc21	Peg3 promoter 70
COC(=O)C1=C2SCC(=O)N2C(N)=C(C#N)C1	none
O=C(Nc1ccccc1)c1nnsc1S(=O)c1ccc(Cl)cc1 (stereo not drawn)	Peg3 promoter 88, CF NFkB block 56
O=C(Nc1ccccn1)c1cc(-c2cccnc2)nc2ccc(Br)cc12	Peg3 promoter 56, TRPM1 prom inh inconclusive
C=C(C)COc1ccc2c(c1)CCC1C2CCC2(C)C(=O)C(=NO)CC12 (stereo not drawn)	Peg3 promoter 70.6, CF NFkB block 63.6
O=C(NC1CCCC1)c1nc(-c2ccco2)oc1-c1ccccc1	none (no result: Peg3 promoter, CF NFkB block, KKLEB tox, Shn3 inh set2, TRPM1 prom inh)
CCOc1cc(/C=C2/NC(=S)NC2=O)ccc1OCc1ccc([N+](=O)[O-])cc1	Peg3 promoter 51, TRPM1 prom inh 63
Cc1nc(CCNS(=O)(=O)c2cccnc2)cs1	none
CCN(CC)S(=O)(=O)c1ccc2c(c1)C(=NO)c1cc(S(=O)(=O)N(CC)CC)ccc1-2	Peg3 promoter 51.3
Cc1ccc2c(c1)C1(C(=O)N2)N2CCCC2C(C(=O)c2ccc3ccccc3c2)C12C(=O)Nc1ccccc12 (stereo not drawn)	none
CC(C)(C)C(=O)Nc1cc(S(=O)(=O)N2CCCCC2)ccc1N1CCCCC1	Shn3 inh set2 84
c1ccc(-c2cc3n(c2)CCc2ccccc2-3)cc1	CF NFkB block 57
CN1CCN(/N=C/c2ccc(N(c3ccccc3)c3ccccc3)cc2)CC1	HIF-2a inh 90, Peg3 promoter 97
O=S(=O)(CS(=O)(=O)c1ccccc1)c1ccccc1	none
NC(=S)N/N=C/c1ccc(C(F)(F)F)cc1	none
